Hits are enriched below; roughly 3.4% of the tested compounds scored in any of these assays.
LMP1 NFkB inh – Epstein-Barr LMP1 NF-kappaB reporter inhibition; actives 0.69% (n = 350,000); AID 504558; inhibition, % at 12.5 µM; LMP1-induced NF-kappaB luciferase reporter cells, luminescence; in the data active means inhibition above about 41%; inconclusive means no clear call, values can overlap the other calls;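 further: 0% = neutral control wells and 100% = reference inhibitor control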
Shn3 3UTR inh – reduces Shn3 3'UTR luciferase signal in osteoblasts; Clone20 osteoblast Shn3 3'UTR firefly luciferase, 24 h; inhibition, % at 12.5 µM; actives 0.52% (n = 360,000);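 active means mean inhibition of at least 75% with every replicate also reaching 75%; inconclusive means mean inhibition at least 75% but some replicate below; inactive means mean inhibition below 75%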;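 further: 0% = median of neutral control wells and 100% = pilot-screen positive control compound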
TRPM1 prom inh – MITF TRPM1 promoter inhibition in SK-MEL-5 cells; inhibition, % at 12.5 µM; AID 488899; actives 0.83% (n = 330,000); SK-MEL-5 TRPM1 promoter luciferase, 24 h;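 active means mean inhibition across replicates of 60% or more, whatever share of single replicates reaches that level; inconclusive means some that reach 60%, reason not given; inactive means mean inhibition across replicates below 60%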
TWEAK Fn14 block – blocks TWEAK-Fn14 interaction in a reporter cell assay | inhibition, % at 10 µM | actives 2% (n = 360,000) | TWEAK-stimulated Fn14 reporter cells, luciferase luminescence, 8 h; in the data active means inhibition above about 50%
TROY signal inh – blocks TROY-dependent signaling in reporter cells | actives 0.98% (n = 360,000) | inhibition, % at 10 µM | Q293 LMP1-TROYcd NF-kB luciferase reporter, 4 h;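 active means compounds whose plate-normalised and pattern-corrected inhibition of the luciferase reporter signal at the single screening dose is 50% or more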
HIF-2a inh – HIF-2a inhibition | inhibition, % at 18.8 µM | actives 0.72% (n = 360,000) | 786-0 RCC cells HIF-2a reporter, luciferase luminescence, overnight | AID 624352;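 active means inhibition of the luminescence signal of 40% or more relative to plate controls, in a single-dose primary screen at 18.75 µM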
The depositor's hits bear a star; ? = inconclusive; · = no result given.

SMILES	LMP1 NFkB inh	Shn3 3UTR inh	TRPM1 prom inh	TWEAK Fn14 block	TROY signal inh	HIF-2a inh
O=C(Nc1ccc2c(c1)OCO2)c1ccccn1	-5	-40	-47	18	-21	-171
COc1ccc(C(Nc2cc(C)ccn2)c2ccc3ccc(C)nc3c2O)cc1 (stereo unspecified)	1	4	14	-4	0	13
CCOc1ccc(/C=C/C(O)=C2/C(=O)NC3(C)CC2c2ccccc2O3)cc1OC (stereo unspecified)	-44	5	51	36	17	22
CC1C(=O)C(C)C(c2ccc(Br)cc2)NC1c1ccc(Br)cc1 (stereo unspecified)	1	13	7	-72	15	11
O=[N+]([O-])c1cccc(C=NNC(=S)NC23CC4CC(CC(C4)C2)C3)c1	-8	3	4	11	60*	-188
O=C(O)CCCc1c(-[n+]2ccccc2)[nH]c2ccccc12	5	-5	-8	-1	9	13
COCc1ccc(O)c2ncccc12	2	66	25	79*	·	7
Cc1cc(C)c(NC(=S)NC(CO)(CO)CO)c(C)c1	-1	7	-4	-1	-27	13
Nc1nc2ccccc2n1C(=O)c1ccc(F)cc1	7	-22	-4	61*	24	-35
COc1ccc2c(c1)c1c(c(=O)n(-c3ccc(C)cc3)c(=O)n1CC(=O)NCC1CCCO1)n2C (stereo unspecified)	3	-23	·	14	6	8
COC(=O)Cn1ncc2c(C)n(Cc3ccccc3)c(C)c2c1=O	68*	-43	-41	-10	-43	-197
Cn1cccc1/C=N\NC(=O)c1cncc(Br)c1	·	12	·	-5	5	-17
NC(=O)c1cc([N+](=O)[O-])ccc1NCc1ccc(N)cc1	49*	76	79*	84*	67*	93*
CC1(C)Cc2ccccc2C2=NNC(=O)C2=N1	7	12	96*	16	-13	34
C/C=C(/C)C(=O)OC1CC(C)(C)C[C@H]2C3=CC[C@@H]4[C@@]5(C)CCC(O[C@@H]6O[C@@H](C(=O)O)[C@@H](O)C(O[C@@H]7OC[C@H](O)[C@@H](O)[C@@H]7O[C@@H]7OC(CO)C(O)[C@@H](O)[C@@H]7O)C6O[C@@H]6OC(CO)C(O)C(O)C6O)[C@@](C)(CO)[C@@H]5CC[C@]4(C)[C@]3(C)CC(O)[C@@]12CO (stereo partly specified)	4	3	53	-12	0	24
CC(=O)Nc1cccc(NC(=O)CSc2nc(C3CC3)nc3ccccc23)c1	23	36	43	31	9	24
CCn1c(SCC(=O)Nc2nc3ccccc3s2)nnc1-c1ccc(Br)cc1	-7	-10	4	66*	1	10
Nc1nonc1C(=O)NCCNCc1cc(Br)ccc1OCc1ccc(F)cc1	8	90*	-6	21	28	10
COc1ccc(CNC(=O)CN2C(=O)C3C4C=CC(C4)C3C2=O)cc1 (stereo unspecified)	-3	-6	93*	-14	-39	0
COc1ccc(NC(=O)c2cc(-c3cc(C)cc(C)c3O)n[nH]2)cc1Cl	-12	11	2	82*	64*	-12
CCCCc1ccc(NC(=O)COC(=O)c2ccc3ncsc3c2)cc1	-3	-1	·	-3	-2	4
N#Cc1ccccc1Sc1ccccc1C(=O)OCC(=O)NC12CC3CC(CC(C3)C1)C2	16	7	-1	63*	35	15
Cc1ccc(Cl)cc1Nc1nc(-c2sc(NC(=O)c3ccco3)nc2C)cs1	9	8	68*	18	10	8
C=CCn1c(/N=C/c2ccc(N(C)C)cc2)nc2ccccc21	-10	-5	5	-4	9	-22
CN(CC(=O)Nc1ccccc1Cl)C(=O)c1cccc(S(=O)(=O)N2CCN(c3ccc(F)cc3)CC2)c1	20	88*	27	-5	4	18
SMILES	LMP1 NFkB inh	Shn3 3UTR inh	TRPM1 prom inh	TWEAK Fn14 block	TROY signal inh	HIF-2a inh
Cc1nc(NC(=O)COC(=O)c2ccc(CO)cc2)c(Cl)cc1Cl	0	-5	-3	7	10	3
Cc1ccc(NC(=O)c2cc(S(=O)(=O)N3CCOCC3)ccc2F)c(C)c1	-10	-6	-22	80*	-20	-49
COc1ccc(-n2nc3cc(C)c(NC(C)=O)cc3n2)cc1	20	-11	3	75*	57*	-99
O=C(O)c1ccccc1-c1ccc(C=c2sc3nc4cc(Br)cnc4n3c2=O)o1	·	20	·	54*	14	0
COc1ccc(S(=O)(=O)NC(CC(=O)NCc2ccco2)C(C)C)cc1 (stereo unspecified)	84*	-5	-7	-16	-5	25
CC1(C)SC(=S)N(NC(=O)Nc2cccc3ccccc23)C1N(O)C(=O)Nc1ccccc1 (stereo unspecified)	5	2	-2	22	55*	-19
O=C(Nc1ccc(Oc2ccccc2)cc1)c1csc([C@@H]2O[C@H](CO)[C@H](O)[C@H](O)[C@H]2O)n1	·	-11	·	28	4	-1
Clc1ccc(-c2cn3cc(Cl)ccc3n2)cc1	-56	-17	-7	75*	33	-77
CCOC(=O)c1ccc(N(C(=O)c2ccco2)C(C(=O)NC2CCCC2)c2ccncc2)cc1 (stereo unspecified)	-3	-35	41	10	-13	-114
O=C1Cc2cc(S(=O)(=O)Nc3ccc(N4CCOCC4)cc3)ccc2N1	1	14	3	-2	-7	9
CCOc1ccccc1NC(=O)CN(C)S(=O)(=O)c1ccc2[nH]c(=O)oc2c1	-4	-22	2	-10	-7	-4
O=C(Nc1ccc(Cl)cc1)c1ccco1	57*	-18	-42	-5	-32	-220
CCOC(=O)/C(C#N)=C1\Nc2ccccc2N=C1N(CC(C)C)CC(C)C	-28	39	12	28	25	-25
CCOC(=O)c1c(NC(N)=O)sc(C)c1C	3	-9	12	1	17	18
O=C(Cc1ccc(Cl)cc1Cl)Nc1ccncc1	25	84	11	9	39	6
Cc1csc(NC(=O)C2COc3ccccc3O2)n1 (stereo unspecified)	1	-3	-8	78*	44	-31
O=C1C(=Cc2cccc(Cl)c2)CCc2ccccc21	·	-9	·	22	-19	-116
CSc1ccc(COC(=O)c2cc([N+](=O)[O-])ccc2N2CCOCC2)cc1	10	36	67*	17	13	39
CCc1ccc2[nH]c(=O)c(CN(Cc3ccccc3)C(=O)Nc3ccccc3OC)cc2c1	-13	62	7	26	55*	1
COc1ccccc1OCc1ccc(C(=O)c2ccccc2)cc1	63*	-6	-21	-25	-19	-205
Cc1cc(N/N=C\c2ccccc2)nc(-c2ccccc2O)n1	-22	-36	-6	46	-16	-166
O=C(Nc1ccc(Br)c(C(F)(F)F)c1)c1ccccc1	1	14	-20	20	24	-212

Screening data deposited in PubChem BioAssay by several laboratories.
